Screening data (PubChem BioAssay)
Only a selection was taken, and hits are over-represented in it overall.
Pf Dd2 inh: blocks in vitro growth of P. falciparum Dd2; Potency, µM (titrated, usually from 28.9 µM), without a hit: at the top dose activity, negative = inhibition, actives largely listed as inhibitors; P. falciparum Dd2 growth, SYBR Green, 72 h; AID 1347417; 4.3% of 120,000 active; active = well fitted inhibition curve with a large enough effect;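 also: plate controls were DMSO vehicle for no effect and reference drug for full effect; nearly all actives have a fitted effect of over 65% in size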
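Infected erythrocytes (Dd2, 0.3% parasitemia, 2.5% hematocrit final) are added to compound in RPMI-1640/Albumax II medium, grown 72 h at 37C in low oxygen, then lysed with saponin/Triton-X containing SYBR Green and read by fluorescence.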
* = called active by the depositor; [ ] = dose if it differs, or a comment. Potency is read from the fitted curve at half-maximal effect.

Cc1ccc(C(=O)N2CCC3(C2)C(=O)Nc2ccccc23)cc1 (centres undefined) was read as Pf Dd2 inh -10%.
`N#Cc1nc(-c2ccc(COc3ccccc3)o2)oc1N1CCCCC1` gave Pf Dd2 inh 59%[0.594 µM].
`N#Cc1ccccc1CN1CCCCCCNC(=O)[C@@H]2CCC[C@@H]21` gave Pf Dd2 inh 2.8µM*.
CCNCc1ccc(-c2ccc(Cl)cc2)o1 was read as Pf Dd2 inh 13µM*.
For CCOc1ccccc1NC(=O)C1c2ccccc2C(=O)N(CCOC)C12CCCCC2 (centres undefined) the results were Pf Dd2 inh 4µM*.
For CC(C)(C)C(=O)Nc1cccc(-c2cn3cccnc3n2)c1 the results were Pf Dd2 inh -6%.
For CN1c2cc(C(=O)Nc3ccc(Cl)c(C(F)(F)F)c3)ccc2C(=O)N2CCCC21 (centres undefined) the results were Pf Dd2 inh inactive.
CN1[C@@H](CCC(=O)NCc2ccc(F)cc2)CNC(=O)[C@@H]2[C@H]1CCN2Cc1ncc[nH]1 was read as Pf Dd2 inh -12%[44.1 µM].
For O=C(CC1N=C2c3ccccc3N=C(SCC(=O)Nc3cccc(C(F)(F)F)c3)N2C1=O)NCc1cccs1 (centres undefined) the results were Pf Dd2 inh 13µM*.
Screening O=C(C[C@@H]1CCNC[C@@H]1Cc1cc(CN2CCOCC2)on1)N1CCC(Cc2ccccc2)CC1 returned Pf Dd2 inh -11%.
Screening COc1cc(CN2CCN(C)C(C(=O)O)C2)c(Cl)cc1OC(C)C (centres undefined) returned Pf Dd2 inh 8%.
Screening CC(=O)c1ccc(NC(=O)c2cnn(-c3cccc(F)c3)c2-n2cccc2)cc1 returned Pf Dd2 inh 4%.
For O=C(Cn1c(=O)c2c(n1Cc1ccccc1)CN(Cc1ccccc1)CC2)NCc1ccc2c(c1)OCO2 the results were Pf Dd2 inh -4%.
For Cc1ccc(NC(=O)c2cc(-c3ccc(Br)s3)nc3ccccc23)cc1F the results were Pf Dd2 inh -22%.
For CN1C(=O)[C@H]2CN(Cc3ccc4[nH]ccc4c3)C[C@H]2C1=O the results were Pf Dd2 inh inactive.
Cc1cccc(CC(=O)N2CCC(Nc3cccn4ncnc34)CC2)c1 was read as Pf Dd2 inh 11µM*.
For CCn1c2c(c(=O)n1Cc1ccccc1)CCN(C(=O)c1cccnc1)C2 the results were Pf Dd2 inh 45%[44.1 µM].
COc1ccc(C2CC(=O)N(Cc3ccc(F)cc3)c3ccccc3S2)cc1OC (centres undefined) was read as Pf Dd2 inh 22%.
For O=C(NCc1ccccc1F)c1ccc2c(c1)CN(Cc1ccncc1)CCO2 the results were Pf Dd2 inh inactive.
COc1ccc(NC(=O)Cn2c(=O)n(Cc3ccc(C(=O)NCc4ccccc4Cl)cc3)c(=O)c3ccccc32)cc1OC was read as Pf Dd2 inh -7%.
Cc1ccccc1CNC(=O)c1ccc2c(c1)N(Cc1ccccc1)CCS2 was read as Pf Dd2 inh 4%.
For CN1CCN(C(=O)c2cnn(-c3ccc(F)cc3F)c2C2CCN(C(=O)OC(C)(C)C)CC2)CC1 the results were Pf Dd2 inh 16%.
CNC(C)c1cnccn1 (centres undefined) was read as Pf Dd2 inh 18%[44.1 µM].
Screening CCCCCC(=O)N[C@H]1C[C@@H](Cc2cc(COc3ccccc3)on2)C1(C)C returned Pf Dd2 inh 11µM*.
Screening CCN(CC)C(=O)C(NC(=O)CC(C)C)C1CCN(C(=O)CCc2ccccc2)CC1 (centres undefined) returned Pf Dd2 inh -2%.
For O=C(c1ccc2cccc(F)c2n1)N1CCN(C(=O)C2CCCCC2)CC1 the results were Pf Dd2 inh 3%.
For Cc1ccc(NC(=O)C(=O)NCC(c2ccc3c(c2)OCO3)N2CCN(c3ccccc3)CC2)cc1 (centres undefined) the results were Pf Dd2 inh -2%.
COCC1(CNCc2cn(C)c3ccccc23)C[C@@H](O)[C@@H](O)C1 (some centres undefined) was read as Pf Dd2 inh inactive.
`CSc1ccccc1OCc1cc(C(=O)NCCN2CCCCC2CO)no1` (centres undefined) gave Pf Dd2 inh 11µM*.
For CCc1ccc(N2CC(c3noc(-c4cc(Cl)ccc4F)n3)CC2=O)cc1 (centres undefined) the results were Pf Dd2 inh 4%.
`Cc1cccc(-c2noc(-c3ccccc3OCC(=O)Nc3ccc([N+](=O)[O-])cc3)n2)c1` gave Pf Dd2 inh 13%.
`O=C(c1cncnc1)N1C[C@@H](COCC2CC2)[C@H](c2ccncc2)C1` gave Pf Dd2 inh 21%.
For Cc1ccccc1-n1nc(C)c(CCC(=O)N(C)C(C)C)c1Oc1ccccc1F the results were Pf Dd2 inh 6.3µM*.
`CS(=O)(=O)N1CCCC(c2nc(-c3cccnc3)no2)CCNC(=O)CC1` (centres undefined) gave Pf Dd2 inh -12%.
Screening CCCN(CC1CCOC1)C(=O)NCCC(C)C (centres undefined) returned Pf Dd2 inh 20%[5.79 µM].
For COc1cc(OC(F)(F)F)ccc1C(=O)NCc1nnc2n1C(C(=O)O)CC2 (centres undefined) the results were Pf Dd2 inh 47%.
`O=C1NC2(CCN(Cc3ccncc3)C2)Oc2ccccc21` (centres undefined) gave Pf Dd2 inh 14%[44.1 µM].
`Cc1cccc(OCCc2noc(C3CCNC3)n2)c1` (centres undefined) gave Pf Dd2 inh inactive.
